About 79,000 compounds went through this panel and 15% of them were active in at least one assay; those are over-represented in the sample as a whole. Values without a mark were called inactive. Activity calls are given as the source filed them. Rule as the data show it: active = growth inhibition above about 70%; inactive = the rest.
What was measured:
[1] = NCI Yeast Anticancer Drug Screen. Data for the rad50 strain (AID 155);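 also: 0% = growth of vehicle-only cultures of the same strain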; details: S. cerevisiae rad50 strain growth inhibition; at 50.0 µM; active compounds read high
Outline: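 DNA repair mutant yeast, compound exposure, growth read-out; inhibition is taken relative to vehicle.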

[2] = NCI Yeast Anticancer Drug Screen. Data for the mec2-1 strain (AID 157); details: S. cerevisiae mec2-1 strain, at 50.0 µM, active compounds read high
Outline: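 Each compound was tested on mec2-1 yeast, a strain altered in DNA damage repair or cell cycle control. Growth inhibition is reported relative to vehicle.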

[3] = NCI Yeast Anticancer Drug Screen. Data for the sgs1 mgt1 strain (AID 161);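 also: 0% = growth of cultures given vehicle only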; details: S. cerevisiae sgs1 mgt1 strain, at 50.0 µM, active compounds read high
Outline: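 Test agents were incubated with a DNA-repair-mutant yeast strain. Growth was then read and compared against vehicle-treated controls.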

[4] = NCI Yeast Anticancer Drug Screen. Data for the cln2 rad14 strain (AID 165);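 also: 0% = growth equal to vehicle treated cultures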; details: S. cerevisiae cln2 rad14 strain, at 50.0 µM, active compounds read high
Outline: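 Test compounds were added to cln2 rad14 yeast cultures; inhibition of growth was then determined by comparison with vehicle treatment.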

[5] = NCI Yeast Anticancer Drug Screen. Data for the bub3 strain (AID 167); details: S. cerevisiae bub3 mutant strain, at 50.0 µM, active compounds read high
Outline: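 In this screen, a yeast mutant lacking normal mitotic checkpoint function is challenged with compound. Relative growth versus vehicle gives the inhibition value.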

[6] = NCI Yeast Anticancer Drug Screen. Data for the mlh1 rad18 strain (AID 175); details: S. cerevisiae mlh1 rad18 strain growth inhibition; at 50.0 µM; active compounds read high
Outline: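 Inhibition values reflect reduced growth of mutant yeast versus vehicle-treated controls following compound exposure; the mutations affect DNA damage repair.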

Compound	growth inhibition [1]	growth inhibition [2]	growth inhibition [3]	growth inhibition [4]	growth inhibition [5]	growth inhibition [6]
C[N+]1(C)C/C(=C\c2ccncc2)C(=O)/C(=C/c2ccncc2)C1	0.3%	-2.45%	14.3%	5.3%	1.1%	-10.2%
O=C1C(=O)N(c2cc(Cl)ccc2Cl)C(=O)C(=O)C1c1nc2ccccc2s1	-7.8%	18.6%	0.3%	-18.8%	9.4%	-19.4%
O=C1CCc2cc3c(cc21)OCO3	4.8%	-33.8%	-3.95%	-9.35%	6.7%	-6.15%
Cc1ncc(CO)c(/C=N/NC(=O)c2ccncc2)c1O	14.3%	9.4%	11.7%	-35.5%	15.8%	17.6%
CCN(CC)c1ncnc2n[nH]nc12	-1.5%	-15.6%	-18%	-27.9%	-28.5%	3.45%
Oc1ccc(Cl)cc1CN1CCOCC1	31.3%	11.6%	36.1%	21.5%	13.3%	34.5%
O=C(O)C1CCCCC1C(=O)NCc1ccco1 (stereo unspecified)	5.25%	4.55%	4.05%	3.7%	25.4%	0.05%
CC(C)(C)c1ccc(O)c(Sc2cc(C(C)(C)C)ccc2O)c1	5.8%	-24.9%	7.95%	-33.4%	12.6%	-15.2%
[O-][n+]1ccccc1Cl	8.05%	9.9%	10.2%	-14.4%	6.85%	16.4%
C=C(Cl)/C(=C\Cl)CCC(Cl)C(C)C (stereo unspecified)	19.6%	15.2%	3.1%	29.1%	-15.3%	4.25%
O=c1oc2c3ccc4ccccc4c3n(CCN3CCCCC3)c2c2ccccc12	30.4%	53.6%	22.9%	32.5%	44.3%	77.1% (active)
C1CCc2nc3c(nc2C1)CCCC3	9.75%	1.6%	1.7%	-9.65%	-0.5%	7%
C=C1COC(/C=C(\C)CC/C=C(\C)CCl)C1 (stereo unspecified)	-7.4%	-20.2%	-18.6%	28.1%	-17.1%	-1.7%
COc1ccc2c(c1)OCC1=C2Oc2ccccc2C1	98.2% (active)	99.3% (active)	99.1% (active)	98.6% (active)	97.9% (active)	98.8% (active)
CCOC(=O)c1c(O)c(Cc2ccccc2)c(=O)n2c1[nH]c1cc(C)c(C)cc12	26.6%	26.2%	12.2%	15.5%	-0.95%	-1%
Cc1ccccc1CCOC(=O)c1cc([N+](=O)[O-])cc([N+](=O)[O-])c1	-19%	2.2%	-10.9%	4.1%	5.45%	-16.4%
Cc1cnc(Cl)[nH]1 (tested in a mixture with another compound)	2.7%	1.55%	2.15%	-47.5%	14.8%	-5.5%
COc1ccc(Cl)cc1NC(=O)Nc1cc(C)ccc1Cl	-8.35%	25.8%	27.4%	-25.2%	28.8%	9.9%
COC(=O)Cc1onc(-c2ccccc2)c1[N+](=O)[O-]	-17.3%	-12.2%	-4.8%	19.9%	28.9%	32%
Cc1cccc(C)c1Nc1cc(=O)[nH]c(=O)[nH]1	-2.6%	-2.75%	3.4%	-33.2%	-11.6%	-12.2%
O=C1CC(c2ccccc2)Oc2ccccc21 (stereo unspecified)	-24.5%	-58.1%	-16.8%	8.2%	-25.2%	-24.1%

Compound	growth inhibition [1]	growth inhibition [2]	growth inhibition [3]	growth inhibition [4]	growth inhibition [5]	growth inhibition [6]
C[C@H](N)C(=O)/C=C/c1ccccc1	-18.8%	-30.6%	-6.05%	14.9%	8.8%	-8.5%
CC1(CBr)COC(c2ccccc2)(C2CCCCC2)OC1 (stereo unspecified)	-1.9%	-14.8%	-5.55%	-1.9%	-13.7%	23.7%
CCCOC1NC(=O)Oc2ccccc21 (stereo unspecified)	-14.8%	-6.1%	-0.9%	-30.4%	-1.55%	13.8%
Cc1ccc(OP2(Oc3ccc(C)cc3)=NP(Oc3ccc(C)cc3)(Oc3ccc(C)cc3)=NP(Oc3ccc(C)cc3)(Oc3ccc(C)cc3)=N2)cc1	10.6%	-4.15%	-17.6%	-4.5%	2.7%	0.4%
O=C(O)C1(C(=O)O)Cc2ccccc2C1	-15.6%	-12.6%	-9.15%	-9.35%	9.85%	14.8%
Cc1ccccc1NCc1ccccc1[N+](=O)[O-]	23.9%	11.1%	14.8%	-28.6%	-14.6%	18.9%
Nc1nc2c(c(-c3cccc(Cl)c3)n1)COC/C2=C\c1cccc(Cl)c1	26.3%	20.8%	25.2%	20.2%	25.4%	24%
CN(CCNC(=O)NC1CCCCC1)c1ccccc1	3.45%	0.75%	15.9%	2.85%	8.45%	35.4%
Cc1ccc(CNC2=C(Cl)C(=O)c3ccccc3C2=O)cc1C	96.9% (active)	98.2% (active)	97.2% (active)	97.2% (active)	98% (active)	97.2% (active)
CCN(CC)CC(c1ccccc1)C(C)(O)c1ccccc1 (stereo unspecified)	-2%	-10.1%	-8%	10.9%	27.4%	-22.4%
CN=C1Nc2ccc(Cl)cc2C(c2ccccc2)=NN1C	10%	-19.4%	2.9%	11.3%	6.85%	-12.6%
COC(=O)C1=C(C(=O)OC)C2(CCCCCC2=O)OC1=O (stereo unspecified)	-0.65%	5.45%	-12.8%	8.9%	3.85%	-8.25%
COc1ccc(C(=O)c2ccccc2)c(N)c1	11.2%	13.1%	-2.4%	-18.9%	-17.9%	10.4%
Cc1ccc(-n2nnc(-c3ccc(Cl)c(Cl)c3)n2)cc1	-30.9%	-40.8%	-4.45%	-12.1%	-18.6%	-31.5%
CCc1ccc2[nH]nc(CCC(=O)O)c(=O)c2c1	-1.5%	-4.7%	-13.2%	-12.4%	-23.2%	-7.05%
CCC(/C=C\C(C)C1CCC2C3CC=C4CC(OS(=O)(=O)c5ccc(C)cc5)CCC4(C)C3CCC12C)C(C)C (stereo unspecified)	-9.9%	-3.95%	-16.6%	-5.6%	1.1%	-32.1%
Nc1cccc(-c2nc3ccccc3[nH]2)c1	-21.9%	-26.4%	-17.8%	-9.2%	-20.2%	-14.6%
CC(=O)OC1OCCCC1Cl (stereo unspecified)	-8.95%	-27.9%	-7.75%	-3.2%	-30.8%	10.3%
COc1cccc(OC)c1C	15.1%	-11.1%	-10.6%	14.6%	-4.25%	16.6%
CC(=O)CC(C)(C)NNC(N)=S	1.45%	0.7%	14.3%	-21.6%	-4.2%	22.2%

Source: PubChem BioAssay (NCI)
